High-throughput results deposited in PubChem by The Scripps Research Institute Molecular Screening Center.
A selection: hits, their analogues and other compounds. The true share with any hit is near 3.4%.
MITF inh – inhibitors of human MITF; AlphaScreen MITF homodimerization, bead proximity signal; inhibition, % at 2.6 µM; 650,000 tested, 0.91% active; AID 1259374; in the data active means inhibition above about 50%;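 further: 0% = vehicle wells with protein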
TEAD-YAP block – TEAD-YAP interaction inhibition | HEK-TIYL cells, TEAD-Gal4/YAP UAS-luciferase luminescence | AID 1259422 | inhibition, % at 9.12 µM | 640,000 tested, 1.4% active; in the data active means inhibition above about 32%;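 further: 0% = median of test compound wells and 100% = reference inhibitor wells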
FBW7 activator – activators of human E3 ligase FBW7; Q969H0; AlphaScreen FBW7–phospho-cyclin E peptide binding, activator screen; normalized activity (activation), % at 26.1 µM; 650,000 tested, 0.13% active; AID 1259310; in the data active means normalized activity above about 1.9%;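 further: purified mutant Fbw7 with reduced substrate affinity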
GPR151 activ – activators of human GPR151; PathHunter beta-arrestin GPR151 cells, luminescence; activation, % at 11.2 µM; 650,000 tested, 1% active; in the data active means activation above about 4.9%;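 further: 0% = median of compound wells and 100% = cells with positive control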
GPR151 conf act – confirmation of human GPR151 activators | shares compounds with GPR151 activ | GPR151 PathHunter beta-arrestin cells, luminescence, 90 min; % of EA-reagent control over plate median | activation, % at 11.2 µM | 6,700 tested, under 10 active;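 active means mean percent activation across replicates above the confirmation screen cutoff of 4.91%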
GPR119 ag – GPR119 activation, counter-screen for GPR151 activators; activation, % at 11.2 µM; 6,700 tested, 0.3% active; GPR119 PathHunter beta-arrestin cells, luminescence, 90 min; 0 = compound-well median, 100 = enzyme-acceptor control; shares compounds with GPR151 activ;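 active means mean percent activation in the counterscreen above 29.09%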;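 further: counterscreen on off-target GPR119 to flag nonselective hits from the GPR151 activator screen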
Target sequence (Q8TDV5 whole entry, looked up): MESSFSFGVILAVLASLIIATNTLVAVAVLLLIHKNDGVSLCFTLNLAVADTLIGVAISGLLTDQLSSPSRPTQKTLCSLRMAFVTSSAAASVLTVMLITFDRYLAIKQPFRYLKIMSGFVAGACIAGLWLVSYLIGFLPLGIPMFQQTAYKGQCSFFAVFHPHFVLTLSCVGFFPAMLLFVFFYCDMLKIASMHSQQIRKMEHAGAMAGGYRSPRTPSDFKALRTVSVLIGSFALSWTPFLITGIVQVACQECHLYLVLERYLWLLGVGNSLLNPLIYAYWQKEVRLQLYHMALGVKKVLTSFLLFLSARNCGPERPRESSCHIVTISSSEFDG
The depositor's hits bear a star; / = no result given.

SMILES | MITF inh | TEAD-YAP block | FBW7 activator | GPR151 activ | GPR151 conf act | GPR119 ag
O=C(Oc1ccc(/C=N/NC(=O)C(O)c2ccccc2)cc1)c1ccccc1 (centres undefined) | -3.2 | -1.5 | 0.2 | -0.2 | / | /
Cn1c(=O)oc2cc(S(=O)(=O)NCCN3CCN(c4ccccc4F)CC3)ccc21 | 14.1 | 1.4 | 0.3 | 0.4 | / | /
CC1CCCC(C)N1C(=O)c1nn2c(c1Cl)NC(c1ccc(F)cc1)CC2C(F)(F)F (centres undefined) | 0.5 | 6.2 | 0.0 | -0.9 | / | /
CN1/C(=C\C=N\NC(=S)Nc2cccnc2)C(C)(C)c2ccccc21 | 2.9 | 28.8 | -0.3 | 7.4* | -0.3 | 2.5
COC(=O)[C@@H]1CCCN1C(=O)CCC1(Cc2ccc(OC)c3ccccc23)CCC(=O)N1 (some centres undefined) | 5.0 | -12.6 | -0.1 | 2.2 | / | /
COc1cccc(CNC(=O)CSCc2ccc(F)cc2)c1 | -12.0 | 8.8 | 0.1 | 1.6 | / | /
Nc1nonc1-c1nc2ccccc2n1CC(=O)N/N=C\c1ccc(OCC(=O)O)cc1 | 19.0 | 4.4 | 0.1 | 0.6 | / | /
CC(=O)C(Sc1nc(NC(C)C)nc(N(C)C)n1)C(C)=O | 15.9 | -12.2 | 0.9 | 5.3* | -0.2 | 4.9
COc1ccc(NC(=O)n2cc(C)cn2)cc1OC | 15.7 | -0.6 | -0.2 | 5.2* | 0.3 | -10.0
COc1cccc(-c2ccccc2NC(=O)C2CCN(Cc3cnn(C)c3)CC2)c1 | 10.0 | -0.7 | 0.1 | -0.8 | / | /
Clc1ccc(-c2c[n+]3c(n2-c2ccccc2)CCC3)cc1 | 2.2 | 11.9 | -0.1 | 0.0 | / | /
COc1ccc(-c2noc(CNC(=O)C(Cl)(Cl)Cl)n2)cc1 | -28.3 | -27.7 | 0.0 | 8.0* | -0.6 | -5.7
O=C(Nc1cccc(Cl)c1)C1c2ccccc2Oc2ccccc21 | 5.0 | -1.5 | -0.1 | -0.2 | / | /
COCCNC(=O)[C@@H]1C[C@H](NCc2ccc(C(C)C)cc2)CN1Cc1ccccc1Cl | 7.2 | -10.0 | 0.7 | 1.4 | / | /
Cc1nn(-c2ccccc2)c(N2CCCC2)c1C=C(C#N)C#N | -7.4 | -0.9 | 0.0 | 0.6 | / | /
OC(CN1CCOCC1)Cn1cnc2c(SCc3ccccc3)ncnc21 (centres undefined) | 9.4 | 0.0 | 0.0 | 6.0* | 0.6 | -0.2
CCc1c(C)sc(NC(=S)NCc2ccc(S(N)(=O)=O)cc2)c1C(=O)OC | 12.0 | -5.5 | 0.0 | 6.3* | -1.0 | -12.1
CCC1CCCCN1CCCNC(=O)Cc1nc(-c2ccc(OC)cc2)no1 (centres undefined) | -1.7 | 6.7 | 0.0 | -0.1 | / | /
CCOC(=O)N1CCC(Nc2c(NC(C)CC)c(=O)c2=O)CC1 (centres undefined) | -20.0 | -3.1 | -0.2 | 8.8* | 0.2 | 10.0
COc1ccc(C2C(C#N)=C(N)Oc3n[nH]c(C)c32)c2ccccc12 (centres undefined) | -11.2 | -2.6 | -0.2 | 5.5* | 0.5 | -6.5
CC(C)(C)C(=O)N1CCc2nc3ccccn3c(=O)c2C1 | -4.4 | 3.3 | 0.0 | 6.8* | -0.4 | -5.1
CCOC(=O)C1CCN(C(=O)/C=C/c2cccc([N+](=O)[O-])c2)CC1 | -0.2 | -6.9 | -0.1 | 6.6* | -0.4 | 0.6
CS(=O)(=O)Nc1ccc(C(=O)NCCc2ccccc2)cc1 | 8.1 | -34.8 | -0.1 | 5.7* | 0.8 | 5.5
CN1C(=O)/C(=C2\SC(=Nc3ccc(Br)cc3)NC2=O)c2ccccc21 | 8.4 | -4.9 | 0.3 | -1.4 | / | /
COc1ccc(NS(=O)(=O)c2ccc(NS(=O)(=O)c3ccccc3)cc2)c(OC)c1 | 3.3 | 0.8 | 0.1 | 0.1 | / | /
SMILES | MITF inh | TEAD-YAP block | FBW7 activator | GPR151 activ | GPR151 conf act | GPR119 ag
CCOc1ccc(CC(=O)Nc2ccc(I)cc2)cc1OCC | 6.3 | -5.0 | 0.0 | 6.0* | -0.3 | -21.4
Cc1ccc(SCC(=O)O/N=C(\N)c2cccc([N+](=O)[O-])c2)cc1 | 2.7 | 4.0 | -0.3 | 5.2* | -0.1 | 0.6
Cc1nn(C)c(C)c1-c1nc(NCCOc2ccccc2)c2ncn(C3CCCCC3)c2n1 | -5.4 | -21.8 | 0.0 | 0.5 | / | /
CC(C)c1nnc(C2CCN(C(=O)Cn3c(=O)oc4ccccc43)CC2)o1 | -11.3 | 10.7 | 0.0 | 9.7* | 0.9 | 0.1
CCOc1ccc(C(=O)Nc2sc(C)c(C)c2C#N)cc1 | 14.4 | -5.0 | 0.0 | -0.9 | / | /
CCc1ccccc1S(=O)(=O)Cc1ccc(C(=O)NC2CCCC2)o1 | 14.2 | 7.6 | 0.7 | 3.2 | / | /
CC(C(=O)Nc1ncn[nH]1)c1ccc([N+](=O)[O-])cc1 (centres undefined) | 8.4 | 12.1 | -0.5 | -0.9 | / | /
O=C(CSc1nnnn1C1CCCCC1)N1CCCCC1 | -20.2 | -47.4 | 0.0 | 5.0* | -0.6 | -7.0
C/C(=C\c1ccccc1)CN1CCC(C(=O)NC(C)C)CC1 | 44.0 | 10.4 | 0.1 | 5.1* | -0.8 | -5.3
Cc1c(C=C2C(=O)N(C)C(=O)N(C)C2=O)c2ccccc2n1Cc1cccc(F)c1 | -9.9 | -17.3 | -0.7 | 0.4 | / | /
N#C/C(=C/c1ccc(F)cc1)c1ccc(C#N)cc1 | 10.1 | -8.2 | 0.2 | 8.3* | 0.3 | 0.6
COc1ccccc1NC(=O)N1CCC2(CC1)OCCc1c2[nH]c2ccccc12 | 5.9 | -3.5 | -0.4 | -0.4 | / | /
O=C(CN1C(=O)C2C3C=CC(C3)C2C1=O)N1CCN(c2ccccc2)CC1 (centres undefined) | 14.5 | -3.0 | 0.0 | 5.5* | -0.4 | 0.4
CC(C)[C@@H](CO)Nc1ccc2ncc(-c3ccccc3)n2n1 | 3.7 | 27.9 | 0.7 | 0.9 | / | /
C=CCn1c(C)cc(C(=O)COC(=O)CNC(=O)c2ccc(OCC)c(OCC)c2)c1C | 5.2 | -1.0 | -0.1 | 9.6* | 0.5 | 2.4
Cc1noc(C(=O)Nc2c(C)nn(Cc3ccccc3)c2C)c1Cl | -1.1 | 13.2 | -0.3 | 5.3* | 1.4 | 9.9
COC(=O)c1ccc(CN2CCC(N(CC3CC3)C(=O)Nc3cccc(F)c3)CC2)cc1 | -2.5 | -10.5 | 0.1 | 2.2 | / | /
CC1CCCC(C)N1C(=O)c1cc2cc([N+](=O)[O-])ccc2oc1=O (centres undefined) | -4.3 | 1.3 | -0.2 | 0.4 | / | /
C/C(=N\NC(=O)c1ccc(C)cc1)C(C)(C)C | 8.8 | -47.0 | -0.1 | 2.3 | / | /
Cc1cnc(Nc2ccc(N3CCOCC3)cc2)nc1NCc1cccnc1 | 8.1 | -9.2 | -0.3 | 0.0 | / | /
Cn1c2c(c(=O)n(C)c1=O)C(c1ccc(Cl)cc1)C1=C(CC(C)(C)CC1=O)N2 (centres undefined) | -4.5 | -2.2 | -0.1 | 5.5* | 1.3 | 3.9
O=C(Nc1cc2ccccc2cc1NC(=O)c1ccc(Cl)cc1)c1ccc(Cl)cc1 | 2.0 | -4.0 | -0.1 | 5.6* | 1.4 | 19.2
COc1cn(CC(=O)Nc2cc(C)cc(C)c2)c(CSc2nccc(C)n2)cc1=O | -1.2 | 1.2 | 0.0 | 14.7* | -0.6 | -3.6
COc1ccc(NC(=O)COc2ccc3c(=O)c(-c4ccc(F)cc4)coc3c2)cc1 | -5.6 | -5.3 | 0.0 | 5.4* | 1.1 | 1.6
CCOc1cc(/C=C2/C(=O)NC(=O)N(Cc3ccc(F)cc3)C2=O)ccc1O | 2.6 | 7.0 | -0.8 | -0.8 | / | /
CCOc1ccc(S(=O)(=O)N(CC)CC)cc1 | -10.2 | 11.0 | 0.0 | 2.7 | / | /
COc1ccc(CCNC(=O)c2sc3nc(C)nc(N4CCCCC4)c3c2C)cc1OC | 0.1 | -3.2 | -0.1 | 24.6* | 0.9 | -1.0
O=[N+]([O-])c1ccc2nonc2c1N1CCCCC1 | 8.7 | 10.9 | -0.4 | -1.0 | / | /
